From PubChem BioAssay AID538 (PCMD, 2006)
About 100 (0.16%) of roughly 62,000 compounds were called active.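 The calls were made as follows: active = inhibition above 20% in each of the two 10-compound mixture wells holding the compound; inactive = the rest.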 For the sample, actives were picked, then their nearest neighbours and some compounds at random.

Molecular target: Complement C1s subcomponent (Homo sapiens) (UniProt P09871)
Experiment: human C1s inhibition by compound pools – biochemical, 10-compound mixtures, primary screen (AID 538);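 also: 0% = enzyme wells lacking compound mixture and 100% = no-enzyme blank wells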
Conditions: purified C1s, fluorogenic AMC substrate, pooled mixtures; screened at 5 µM (by protocol)

Complement C1s subcomponent (Homo sapiens), sequence (P09871 16-437 limits assumed): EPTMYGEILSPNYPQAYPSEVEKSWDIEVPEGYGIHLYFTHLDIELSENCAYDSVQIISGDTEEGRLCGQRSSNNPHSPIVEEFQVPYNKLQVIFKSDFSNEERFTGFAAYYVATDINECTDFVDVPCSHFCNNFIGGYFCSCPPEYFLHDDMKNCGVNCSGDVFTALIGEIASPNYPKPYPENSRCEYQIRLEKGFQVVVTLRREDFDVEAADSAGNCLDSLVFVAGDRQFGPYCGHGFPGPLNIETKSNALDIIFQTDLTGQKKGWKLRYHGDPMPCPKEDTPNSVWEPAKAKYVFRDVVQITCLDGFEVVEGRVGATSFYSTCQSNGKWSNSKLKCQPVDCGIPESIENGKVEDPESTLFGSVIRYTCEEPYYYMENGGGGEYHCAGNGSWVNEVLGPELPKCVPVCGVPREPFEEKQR
Complement C1s subcomponent (Homo sapiens), sequence (P09871 438-688 limits assumed): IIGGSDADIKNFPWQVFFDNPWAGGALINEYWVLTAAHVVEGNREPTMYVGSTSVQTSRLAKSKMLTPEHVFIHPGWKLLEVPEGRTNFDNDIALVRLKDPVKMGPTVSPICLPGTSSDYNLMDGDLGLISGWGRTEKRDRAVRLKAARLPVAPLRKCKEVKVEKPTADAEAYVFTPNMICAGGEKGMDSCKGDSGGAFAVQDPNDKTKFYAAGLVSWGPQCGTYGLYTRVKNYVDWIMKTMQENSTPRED

Mean inhibition % of two 10-compound mixtures (hits give high values), inactive:
CCOC(=O)c1nnn(-c2nc(OC)nc(N(C)C)n2)c1-c1ccccc1 -30.1%
O=C(CCS(=O)(=O)c1cccc2nonc12)NCCc1ccccc1Cl -46.5%
Cc1c(C(=O)NCC2CCCO2)sc2nc(-c3ccccc3)cn12 (centres undefined) 0.595%
CCCn1c(SCC(=O)c2ccc3c(c2)OCCO3)nnc1C(C)C -7.42%
COc1ccc(Cl)cc1NC(=O)c1oc(C)nc1C -7.77%
O=C(O)CCSc1nnc(-c2ccccc2)n1-c1ccccc1 -30.3%
O=C(NCC12CC3CC(C1)CC(CNC(=O)N1CCCC1)(C3)C2)N1CCCC1 13.6%
O=C(CSc1nc2cc3c(cc2c(=O)n1CCC1=CCCCC1)OCO3)NCc1ccco1 2.65%
CC1CCc2c(sc(NC(=O)c3ccc(Cn4cc(Br)cn4)o3)c2C(N)=O)C1 (centres undefined) -5.95%
CCCCCC(=O)Nc1ccc2oc(-c3ccncc3)nc2c1 -5.25%
COc1cccc(-n2c(SCC(=O)NC3CCCCC3)nc3n[nH]c(C)c3c2=N)c1 -13.5%
CC(=O)c1c(C)[nH]c(C(=O)NCCCN2CCCC2)c1C 13.1%
CC(C)c1ccc(OCC(O)Cn2cnc3ccccc32)cc1 (centres undefined) -21.9%
CCC(C)(C)NC(=O)C(c1cccn1C)N(Cc1ccc(C)cc1)C(=O)Cn1nnc2ccccc21 (centres undefined) -0.485%
CCOC(=O)CCC(=O)OCC(=O)NC(C)C1CC2CCC1C2 (centres undefined) -1.13%
Cc1ccc(CNC(=O)C2CC(=O)N(C3CCCCCCC3)C2)cc1 (centres undefined) -34.1%
CC(=O)N(Cc1cccs1)C1CCOC(C)(C)C1 (centres undefined) 4.59%
Cc1c(C(=O)Nc2ccccc2Cl)oc2ccc(S(=O)(=O)N3CCC4(CC3)OCCO4)cc12 -4.62%
CCCn1c(=NC(C)=O)c(C(=O)OCC)cc2c(=O)n3ccccc3nc21 -168%
CCN=C1SC(CC(=O)Nc2ccc(C)cc2)C(=O)N1CC (centres undefined) -15%
Cc1cccc(OCC(O)Cn2c(=N)n(CCN3CCOCC3)c3ccccc32)c1 (centres undefined) 3.52%
O=C(c1cccc(S(=O)(=O)N2CCOCC2)c1)N1CCOCC1 13.9%
CC(C)CCNC(=O)C(C)N(C(=O)Cn1nnc(-c2ccc(F)cc2)n1)C1CCCC1 (centres undefined) -3.08%
O=S(=O)(NCCOc1cccc2cccnc12)c1ccc(F)cc1 8.29%
N#Cc1ccccc1-n1c(N)c(C(=O)N2CCCC2)sc1=S -0.195%
Cc1ccc(Cn2nnc3c(=O)n(CC(=O)N4CCCCC4)cnc32)cc1 -35.5%
CCOC(=O)c1cccc(NC(=O)CCc2c(C)nc3ncnn3c2C)c1 2.35%
O=C(CN1CCN(c2ccccn2)CC1)NCc1cccs1 -12.2%
O=C(C1=C(O)C(=O)N(Cc2ccccc2)C1c1cccnc1)c1ccco1 (centres undefined) 3.85%
C=C(C)COc1ccc(-c2n[nH]c(C)c2-c2ccccc2OC)c(O)c1 15.7%
CC(C)Nc1nc(N(c2ccccc2)c2ccccc2)nc(-n2ccnc2)n1 9.18%
C=CCn1c(CC(=O)Nc2cccc(OC)c2)nnc1SCC(=O)NC1CCCCC1 -2.35%
CCCCc1nc2ccccc2c(=O)n1NC(=O)c1c(O)c2cccc3c2n(c1=O)CC3 4.25%
O=C(Nc1ccc(Cl)cn1)Nc1cccs1 7.83%
CN1CCCc2cc(C#N)c(=O)[nH]c21 -74.4%
O=S1(=O)CCN2C(=N1)SC1=C2CCN(Cc2ccccc2)C1 15.2%
Cn1c(/C(C#N)=C2/CCCCCN2)nc2ccccc21 -6.22%
CC(C)c1cc(C(=O)O)on1 -17.9%
CC1CN(Cc2nc3c(c(=O)n(C)c(=O)n3C)n2Cc2cccc(Cl)c2)CC(C)O1 (centres undefined) -18.5%
CCOC(=O)Cc1csc(NC(=O)CSc2nc(C)cc(=O)[nH]2)n1 -2.67%
CC(C)C(NC(=O)c1cccc(S(=O)(=O)N2CCOCC2)c1)C(=O)NCCc1ccccn1 (centres undefined) -12.8%
N#Cc1cccc(NC(=O)CCC2CCCC2)c1 -2.16%
Cc1ccc2c(c1)c1ncn(CCC3=CCCCC3)c(=O)c1n2C 2.97%
COc1cccc(C2/C(=C(/O)c3ccc(F)cc3)C(=O)C(=O)N2CCN(C)C)c1 (centres undefined) 2.55%
COc1ccccc1Nc1nc(N)nc(CN(C)C2CCCCC2)n1 -40.1%
Cc1ccc(NC(=O)N2CCC(C(=O)NCc3ccc(F)cc3)CC2)cc1 26.6%
CC(=O)Nc1ccc(S(=O)(=O)N2CCSCC2)cc1 10.8%
Cc1nnc(NC(=O)CCC(=O)N2CCC(C)CC2)s1 4.7%
COc1ccccc1N(C(=O)Cn1nnc2ccccc21)C(C(=O)NCc1ccco1)c1ccc(C)o1 (centres undefined) 8.72%
CCCOC(=O)C1=C(C)NC2=C(C(=O)C(C(=O)OC)C(C)C2)C1c1ccc(N(C)C)cc1 (centres undefined) -5.72%
COC(=O)c1nc(NC(=O)c2ccc(Cl)cc2)n[nH]1 12.2%
CCC(=O)Nc1cccc(NC(=O)CSc2nnnn2C2CCCC2)c1 2.81%
C=CCn1c(SCc2csc(C)n2)nc2scc(-c3ccc(C)o3)c2c1=O -5.96%
COc1ccc(S(=O)(=O)N(C)CC(=O)Nc2ccc3c(c2)OCCO3)cc1OC 3.88%
